Inconclusive results are not listed. Calls of active or inactive are those of the source. Rule for the calls, unless noted: active = hit-call score of the fitted dose curve at least 0.9, where 1 is the maximum; inactive = score below 0.9.
How the values were obtained:
[1] = biological target: human RAR-related Orphan Receptor beta (RORb), RORB (gene 6096) (UniProt Q92753); assay: ATG_RORb_TRANS: Attagene TRANS-FACTORIAL HepG2 Assay for human RAR-related Orphan Receptor beta (RORb) (AID 2283010; active = hit-call score of the fitted dose curve at least 0.9, where 1 is the maximum)
How it was run: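 HepG2 cells were transiently transfected with multiplexed GAL4-UAS reporter units expressing chimeric nuclear receptor–GAL4 proteins, then dosed for 24 h. Reporter mRNA was quantified by RT-PCR with fluorescent labelling and capillary electrophoresis; gain of signal was fitted relative to DMSO.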

[2] = biological target: Retinoic acid receptor RXR-alpha (Homo sapiens) (UniProt P19793); assay: ATG_RXRa_TRANS: Attagene TRANS-FACTORIAL HepG2 Assay for human Retinoid X Receptor alpha (RXRa) (AID 2283012; active = hit-call score of the fitted dose curve at least 0.9, where 1 is the maximum)
How it was run: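 HepG2 cells transiently transfected with multiplexed GAL4-UAS reporter units and chimeric NR-GAL4 fusions, dosed 24 h. Reporter mRNA measured by RT-PCR, FAM labelling, HpaI digestion and capillary electrophoresis; gain-of-signal fitted relative to DMSO baseline.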

[3] = read-out: E-selectin (Homo sapiens) (UniProt P16581); assay: BSK_3C_Eselectin: BioMAP Diversity Plus: 3C Assay for Eselectin Biomarker Activity (AID 2283015); settings: primary human endothelial cells (HUVEC); actives raise or lower the signal
How it was run: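 E-selectin ELISA readout, fitted bidirectionally relative to DMSO, taken 24 h post-dosing in HUVEC cultures of the 3C system. Overt cytotoxicity tracked with sulforhodamine B staining of parallel wells.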

[4] = read-out: Interleukin-1 alpha (IL1a), IL1A (gene 3552); assay: BSK_BE3C_IL1a: BioMAP Diversity Plus: BE3C Assay for Interleukin-1 alpha (IL1a) Biomarker Activity (AID 2283016); settings: primary human bronchial epithelial cells; actives raise or lower the signal
How it was run: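 Human primary bronchial epithelial cells (BE3C system) were dosed with compound and IL-1a measured by ELISA 24 h later. Activity was fitted bidirectionally against DMSO baseline; cytotoxicity was tracked in parallel cultures by SRB total-protein staining.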

[5] = read-out: Monocyte Chemoattractant Protein-1 (MCP1), CCL2 (gene 6347); assay: BSK_3C_MCP1: BioMAP Diversity Plus: 3C Assay for Monocyte Chemoattractant Protein-1 (MCP1) Biomarker Activity (AID 2283017); settings: primary human endothelial cells (HUVEC); actives raise or lower the signal
How it was run: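 MCP-1 was measured by ELISA 24 h after dosing in primary HUVEC 3C cultures and fitted in both directions relative to DMSO; cytotoxicity was checked by SRB total-protein staining in parallel wells.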

[6] = read-out: Monocyte Chemoattractant Protein-1 (MCP1), CCL2 (gene 6347); assay: BSK_4H_MCP1: BioMAP Diversity Plus: 4H Assay for Monocyte Chemoattractant Protein-1 (MCP1) Biomarker Activity (AID 2283018); settings: primary human endothelial cells (HUVEC); actives raise or lower the signal
How it was run: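 Human umbilical vein endothelial cells (4H system) dosed with chemical; MCP-1 measured by ELISA 24 h after dosing. Bidirectional curve fitting against DMSO negative control as baseline; parallel SRB total-protein staining tracks overt cytotoxicity.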

[7] = read-out: Human Leukocyte Antigen - DR isotype (HLADR), HLA-DRA (gene 3122); assay: BSK_3C_HLADR: BioMAP Diversity Plus: 3C Assay for Human Leukocyte Antigen - DR isotype (HLADR) Biomarker Activity (AID 2283019); settings: primary human endothelial cells (HUVEC); actives raise or lower the signal
How it was run: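 Bidirectional fitting against DMSO was applied to the HLA-DR ELISA signal from human umbilical vein endothelial cells, 24 h post-dose. Cytotoxicity came from parallel SRB total-protein staining; 3C proliferation was counted by SRB at 48 h.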

[8] = read-out: Interleukin-8 (IL8), CXCL8 (gene 3576); assay: BSK_3C_IL8: BioMAP Diversity Plus: 3C Assay for Interleukin-8 (IL8) Biomarker Activity (AID 2283020); settings: primary human endothelial cells (HUVEC); actives raise or lower the signal
How it was run: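 Primary human umbilical vein endothelial cells (3C system) were exposed to test chemical for 24 h, then IL-8 was quantified by ELISA. Responses were fitted bidirectionally against DMSO vehicle as baseline.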

[9] = read-out: Monokine induced gamma interferon (MIG), CXCL9 (gene 4283); assay: BSK_3C_MIG: BioMAP Diversity Plus: 3C Assay for Monokine induced gamma interferon (MIG) Biomarker Activity (AID 2283021); settings: primary human endothelial cells (HUVEC); actives raise or lower the signal
How it was run: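 Primary human umbilical vein endothelial cells in the 3C system were exposed to chemical for 24 h, after which MIG was quantified by ELISA. Activity was fitted bidirectionally against DMSO as negative control and baseline.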

[10] = BSK_3C_SRB: Viability Assessment in the BioMAP Diversity Plus: 3C Assay (AID 2283023); settings: primary human endothelial cells (HUVEC);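 note: fitted both ways against DMSO so a hit may be signal rise or drop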
How it was run: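 Cytotoxicity readout in parallel HUVEC 3C cultures: after 24 h compound exposure, cells fixed with 10% TCA, stained with 0.1% SRB and read at 560 nm. Gain or loss relative to DMSO fitted.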

[11] = read-out: Matrix Metallopeptidase 1 (MMP1), MMP1 (gene 4312); assay: BSK_BE3C_MMP1: BioMAP Diversity Plus: BE3C Assay for Matrix Metallopeptidase 1 (MMP1) Biomarker Activity (AID 2283024); settings: primary human bronchial epithelial cells; actives raise or lower the signal
How it was run: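 Primary human bronchial epithelial cells were dosed with test chemicals, and MMP1 levels were measured by ELISA 24 h later. Data were fitted bidirectionally against DMSO as the negative control and activity baseline.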

[12] = BSK_3C_Vis: BioMAP Diversity Plus: 3C Assay for Morphology Visualization (AID 2283025); settings: primary human endothelial cells (HUVEC);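 note: fitted both ways so gain or loss versus DMSO counts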
How it was run: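 Human umbilical vein endothelial cells in the 3C system were imaged by light microscopy 24 h after chemical dosing to record cell morphology. Activity was fitted bidirectionally against DMSO as negative control and baseline; the endpoint serves as a background control.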

[13] = read-out: Pselectin, SELP (gene 6403); assay: BSK_4H_Pselectin: BioMAP Diversity Plus: 4H Assay for Pselectin Biomarker Activity (AID 2283026); settings: primary human endothelial cells (HUVEC); actives raise or lower the signal
How it was run: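 Primary human umbilical vein endothelial cells were exposed to test chemical for 24 h, then cell-surface P-selectin was quantified by ELISA. Activity was fitted bidirectionally against DMSO as negative control and baseline.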

[14] = BSK_4H_SRB: Viability Assessment in the BioMAP Diversity Plus: 4H Assay (AID 2283027); settings: primary human endothelial cells (HUVEC);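 note: cells exposed to compound for 24 h before staining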;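 for AC50: curves fitted both ways versus DMSO so AC50 may be loss or gain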
How it was run: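 Human umbilical vein endothelial cells were dosed with chemical and, after 24 h, fixed with 10% TCA, stained with 0.1% sulforhodamine B, and read at 560 nm to give total protein as a cytotoxicity measure. Bidirectional fitting relative to DMSO control.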

[15] = read-out: Thrombomodulin, THBD (gene 7056); assay: BSK_3C_Thrombomodulin: BioMAP Diversity Plus: 3C Assay for Thrombomodulin Biomarker Activity (AID 2283029); settings: primary human endothelial cells (HUVEC); actives raise or lower the signal
How it was run: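 Primary human umbilical vein endothelial cells (3C system) were exposed to chemical for 24 h, then thrombomodulin levels were measured by ELISA. Activity was fitted bidirectionally against the DMSO negative control as baseline.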

[16] = read-out: Urokinase-type plasminogen activator receptor (uPAR), PLAUR (gene 5329); assay: BSK_4H_uPAR: BioMAP Diversity Plus: 4H Assay for Urokinase-type plasminogen activator receptor (uPAR) Biomarker Activity (AID 2283030); settings: primary human endothelial cells (HUVEC); actives raise or lower the signal
How it was run: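 uPAR level read by ELISA on HUVEC cultures (BioMAP 4H) 24 h post-dosing, analyzed for gain or loss relative to DMSO. Parallel SRB staining assessed overt cytotoxicity.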

[17] = read-out: Vascular endothelial growth factor receptor 2 (Homo sapiens) (UniProt P35968); assay: BSK_4H_VEGFRII: BioMAP Diversity Plus: 4H Assay for Vascular endothelial growth factor receptor 2 (VEGFR2) Biomarker Activity (AID 2283031); settings: primary human endothelial cells (HUVEC); actives raise or lower the signal
How it was run: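 Measured by ELISA after 24 h of compound treatment: VEGFR2 on primary human umbilical vein endothelial cells, fitted in both directions relative to DMSO. Parallel cultures received SRB staining (560 nm) for overt cytotoxicity.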

[18] = biological target: human Retinoid X Receptor beta (RXRb), RXRB (gene 6257) (UniProt P28702); assay: ATG_RXRb_TRANS: Attagene TRANS-FACTORIAL HepG2 Assay for human Retinoid X Receptor beta (RXRb) (AID 2283013; active = hit-call score of the fitted dose curve at least 0.9, where 1 is the maximum)
How it was run: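 HepG2 cells transiently transfected with multiplexed reporter units driven by GAL4-UAS and exogenous chimeric NR-Gal4 proteins; treated 24 h. Reporter mRNA measured by RT-PCR, 6-FAM labelling and capillary electrophoresis; gain-of-signal fitted versus DMSO baseline.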

[19] = biological target: human Vitamin D Receptor (VDR), VDR (gene 7421) (UniProt P11473); assay: ATG_VDR_TRANS: Attagene TRANS-FACTORIAL HepG2 Assay for human Vitamin D Receptor (VDR) (AID 2283022; active = hit-call score of the fitted dose curve at least 0.9, where 1 is the maximum)
How it was run: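 Transactivation by an exogenous VDR-Gal4 chimera in transiently transfected HepG2 cells was measured as reporter transcript level 24 hours after chemical treatment. RT-PCR products were analysed by capillary electrophoresis and fitted in the positive direction relative to DMSO.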

[20] = BSK_BE3C_SRB: Viability Assessment in the BioMAP Diversity Plus: BE3C Assay (AID 2283028); settings: primary human bronchial epithelial cells
How it was run: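 Cytotoxicity read-out: SRB (0.1%) staining of TCA-fixed (10%) human lung bronchial epithelial cells, absorbance 560 nm, 24 h post-dosing. Curves fitted both directions relative to DMSO.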

Measured: AC50

Chain of human Vitamin D Receptor (VDR), VDR (gene 7421) (P11473 whole entry, looked up, the tested form may be a part): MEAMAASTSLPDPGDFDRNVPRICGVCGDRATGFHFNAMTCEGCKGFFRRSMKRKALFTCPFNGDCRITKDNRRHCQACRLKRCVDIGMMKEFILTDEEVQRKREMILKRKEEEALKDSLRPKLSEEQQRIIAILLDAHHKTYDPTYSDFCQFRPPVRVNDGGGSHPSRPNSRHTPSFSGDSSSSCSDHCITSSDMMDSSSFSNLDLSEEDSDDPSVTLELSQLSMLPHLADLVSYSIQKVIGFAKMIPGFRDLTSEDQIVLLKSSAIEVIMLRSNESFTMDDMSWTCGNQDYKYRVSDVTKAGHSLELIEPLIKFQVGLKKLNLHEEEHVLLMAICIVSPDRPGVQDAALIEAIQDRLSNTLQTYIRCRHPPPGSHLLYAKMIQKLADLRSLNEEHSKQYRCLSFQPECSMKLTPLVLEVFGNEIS
Chain of Retinoic acid receptor RXR-alpha (Homo sapiens) (P19793 whole entry, looked up, the tested form may be a part): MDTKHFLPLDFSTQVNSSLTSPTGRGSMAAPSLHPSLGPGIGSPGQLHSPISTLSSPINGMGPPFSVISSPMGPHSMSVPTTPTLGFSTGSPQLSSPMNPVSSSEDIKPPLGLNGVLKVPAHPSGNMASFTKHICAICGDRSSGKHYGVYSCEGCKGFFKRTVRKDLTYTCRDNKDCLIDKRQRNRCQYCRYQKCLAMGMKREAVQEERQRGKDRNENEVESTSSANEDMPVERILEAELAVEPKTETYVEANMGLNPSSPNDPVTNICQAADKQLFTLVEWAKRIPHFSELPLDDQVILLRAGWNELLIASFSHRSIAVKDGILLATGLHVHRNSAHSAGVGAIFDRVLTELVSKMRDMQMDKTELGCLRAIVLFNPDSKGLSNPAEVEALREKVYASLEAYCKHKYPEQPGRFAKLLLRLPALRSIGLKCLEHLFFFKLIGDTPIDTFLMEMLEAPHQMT
Chain of E-selectin (Homo sapiens) (P16581 whole entry, looked up): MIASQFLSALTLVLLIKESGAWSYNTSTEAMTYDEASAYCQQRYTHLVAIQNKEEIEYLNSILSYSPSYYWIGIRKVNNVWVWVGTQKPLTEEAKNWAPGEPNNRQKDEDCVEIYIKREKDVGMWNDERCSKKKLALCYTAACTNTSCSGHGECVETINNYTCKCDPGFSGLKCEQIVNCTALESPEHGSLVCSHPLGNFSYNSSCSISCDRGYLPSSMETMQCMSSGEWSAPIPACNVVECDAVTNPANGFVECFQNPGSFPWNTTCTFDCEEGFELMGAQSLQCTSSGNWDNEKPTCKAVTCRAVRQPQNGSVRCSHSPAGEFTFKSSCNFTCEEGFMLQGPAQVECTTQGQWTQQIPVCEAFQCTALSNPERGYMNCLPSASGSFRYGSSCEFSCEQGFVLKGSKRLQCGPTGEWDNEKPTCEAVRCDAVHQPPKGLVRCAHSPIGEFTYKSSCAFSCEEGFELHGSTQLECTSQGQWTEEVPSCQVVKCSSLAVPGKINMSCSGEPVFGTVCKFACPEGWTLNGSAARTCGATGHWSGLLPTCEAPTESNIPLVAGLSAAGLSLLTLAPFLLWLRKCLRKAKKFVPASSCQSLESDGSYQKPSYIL
Chain of human RAR-related Orphan Receptor beta (RORb), RORB (gene 6096) (Q92753 whole entry, looked up, the tested form may be a part): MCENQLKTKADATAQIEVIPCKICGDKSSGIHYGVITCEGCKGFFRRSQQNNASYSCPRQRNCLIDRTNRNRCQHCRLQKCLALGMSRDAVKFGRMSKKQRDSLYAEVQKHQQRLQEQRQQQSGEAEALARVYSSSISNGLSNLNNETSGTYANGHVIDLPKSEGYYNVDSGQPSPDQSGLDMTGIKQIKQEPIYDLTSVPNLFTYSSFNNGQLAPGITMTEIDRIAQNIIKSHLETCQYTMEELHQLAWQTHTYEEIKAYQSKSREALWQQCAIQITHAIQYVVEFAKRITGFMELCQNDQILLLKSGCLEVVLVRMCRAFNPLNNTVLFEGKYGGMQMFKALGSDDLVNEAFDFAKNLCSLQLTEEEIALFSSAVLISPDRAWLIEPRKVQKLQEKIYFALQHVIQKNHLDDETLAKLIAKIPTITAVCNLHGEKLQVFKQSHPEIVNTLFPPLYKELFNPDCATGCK
Chain of human Retinoid X Receptor beta (RXRb), RXRB (gene 6257) (P28702 whole entry, looked up, the tested form may be a part): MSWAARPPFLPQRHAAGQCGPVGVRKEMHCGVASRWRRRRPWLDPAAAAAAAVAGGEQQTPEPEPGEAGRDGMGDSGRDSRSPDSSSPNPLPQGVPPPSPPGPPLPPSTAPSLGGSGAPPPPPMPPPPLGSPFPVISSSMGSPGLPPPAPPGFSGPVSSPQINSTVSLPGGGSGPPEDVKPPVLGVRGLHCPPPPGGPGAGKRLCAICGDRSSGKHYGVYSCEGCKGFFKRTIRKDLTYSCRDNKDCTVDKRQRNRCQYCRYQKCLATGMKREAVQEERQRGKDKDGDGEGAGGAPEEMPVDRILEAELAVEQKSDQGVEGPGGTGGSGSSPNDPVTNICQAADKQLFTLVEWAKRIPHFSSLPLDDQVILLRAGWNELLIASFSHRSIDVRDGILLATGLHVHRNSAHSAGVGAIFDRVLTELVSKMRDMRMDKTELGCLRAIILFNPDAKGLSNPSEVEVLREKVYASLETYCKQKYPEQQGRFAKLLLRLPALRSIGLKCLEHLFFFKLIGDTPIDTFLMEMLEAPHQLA

NCC1(Cc2noc(=O)[nH]2)CCCCC1
not listed: [18] | [19] | [20]
inactive: all other assays above

CC1(C)NC(=O)NC1=O
inactive: all assays above

FC(F)(F)C(F)(F)C(F)(F)C(F)(F)C(F)(F)C(F)(F)CCI
not listed: [19]
inactive: all other assays above

CCNc1cccc(C)c1
inactive: all assays above

O=c1[nH]cc(F)c(=O)[nH]1
active: [10] 20.4 µM
not listed: [16]
inactive: all other assays above

C=CCc1ccc(O)c(OC)c1
active: [18] 63.2 µM
not listed: [19]
inactive: all other assays above

Nc1ccccc1N
active: [3] 17.2 µM | [7] 20 µM
inactive: all other assays above

Cc1ccc(C)c(O)c1C
not listed: [2]
inactive: all other assays above

CCOc1ccc2c(c1)C(C)=CC(C)(C)N2
active: [2] 100 µM | [18] 6.69 µM | [19] 150 µM
not listed: [20]
inactive: all other assays above

CCOC(=O)CCC(=O)OCC
not listed: [18] | [19] | [20]
inactive: all other assays above

O=c1c(O)c(-c2ccc(O)c(O)c2)oc2cc(O)cc(O)c12
inactive: [1] | [2] | [18] | [9] | [11] | [20] | [15]
active: [3] 34.7 µM | [4] 15.8 µM | [5] 15 µM | [6] 20 µM | [8] 14.5 µM | [10] 15.3 µM | [12] 37.5 µM | [13] 16.6 µM | [14] 30.1 µM | [16] 33.6 µM

CCCCc1ccc2c(n1)[C@@H](c1ccc(OC)cc1C[C@H](C)C(=O)O)[C@H](C(=O)O)[C@H]2c1ccc2c(c1)OCO2
not listed: [18] | [19] | [20]
inactive: all other assays above

Oc1ccc2ccccc2c1N=Nc1ccccc1
active: [18] 6.33 µM | [11] 3.97 µM
not listed: [2] | [19]
inactive: all other assays above

NCCO
not listed: [19] | [20]
inactive: all other assays above

Reference: PubChem BioAssay (EPA / NIEHS)
